About 83,000 compounds went through this panel and 20% of them were active in at least one assay; those are over-represented in the sample as a whole.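 Percent growth is the endpoint: 0 to 100 indicates growth inhibition (40 means 60% inhibition), 0 means no net growth, and negative values indicate cell death.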 The source made the active and inactive calls. Rule for the calls: active = growth percent below 10; inactive = the rest.

In the test the test system is MDA-MB-468 breast. As to the kind of experiment: NCI-60 one-dose screen, 48 h (100 = growth as untreated, 0 = no growth, -100 = all killed). The settings on record: 10 µM unless noted.
As for `COC(=O)CCCNCCCn1ccc2cc(NCc3cccc(-c4ccccc4)c3C)ccc21`, the growth is 53.4% (inactive). To `Cc1oc2nc[nH]c(=O)c2c1C(=O)/C=C/c1ccc(Cl)cc1Cl` belongs 86.7% (inactive). Then `COc1ccc(-n2c(COc3ccc(F)cc3)n[nH]c2=S)cc1`, with 103% (inactive); and `COCCOC(=O)NC(=O)Nc1ccc(/C(=N/O)c2ccc(Cl)cc2)cc1`, with 19.8% (inactive). Regarding `Cc1cc(OCc2ccc(C(F)(F)F)cc2)c2c(c1)C(=O)C=C(NCCN1CCCC1)C2=O`, the growth is 51.3% (inactive). For the molecule `Cc1cc(=O)[nH]c2c(C#N)cnn12`, the growth was 106% (inactive). To `CC(C)NC(=O)OCc1c(COC(=O)NC(C)C)c(-c2ccc(Cl)c(Cl)c2)n2c1SCC2` belongs -73.9% (active); to `CC(C)(C)CC(C)(C)n1nnnc1C(Nc1ccccc1)c1cc2cccc3ccc4cccc1c4c32` (stereo not drawn), 86.5% (inactive); to `C[C@@H](O)[C@H]1C(=O)N2C(C(=O)O)=C(SC3CN[C@H](C(=O)N(C)C)C3)[C@H](C)[C@H]12` (stereo partly drawn), 100% (inactive). To `CN1CCN(C(=O)[C@]23CCC(C)(C)C[C@H]2C2=CC[C@@H]4[C@@]5(C)C/C(=C/c6cccnc6)C(=O)C(C)(C)[C@@H]5CC[C@@]4(C)[C@]2(C)CC3)CC1` belongs 34.3% (inactive). To `Oc1ccc2ccccc2c1N=Nc1ccccn1` belongs -28.6% (active); to `COc1ccc2c(CCc3ccc(Cl)cc3)c3[n+](cc2c1OC)CCc1cc2c(cc1-3)OCO2`, -11.7% (active). In the case of `CCC(C)(C)C(=O)O[C@H]1C[C@@H](C)C=C2C=C[C@H](C)[C@H](CC[C@@H]3CC=CC(=O)O3)[C@H]21`, the growth was 52.1% (inactive).

The values are drawn from PubChem BioAssay (NCI).
